Inhibition data for 33 compounds are collected here from ChEMBL document CHEMBL1961873, “Compounds: GSK PKIS; Assays: Nanosyn kinase panel” (2012).

In one test the target is Tyrosine-protein kinase Lyn (Homo sapiens) (UniProt P07948). The settings on record: at 1 µM.
Sequence of Tyrosine-protein kinase Lyn (Homo sapiens) (P07948 2-512 limits assumed): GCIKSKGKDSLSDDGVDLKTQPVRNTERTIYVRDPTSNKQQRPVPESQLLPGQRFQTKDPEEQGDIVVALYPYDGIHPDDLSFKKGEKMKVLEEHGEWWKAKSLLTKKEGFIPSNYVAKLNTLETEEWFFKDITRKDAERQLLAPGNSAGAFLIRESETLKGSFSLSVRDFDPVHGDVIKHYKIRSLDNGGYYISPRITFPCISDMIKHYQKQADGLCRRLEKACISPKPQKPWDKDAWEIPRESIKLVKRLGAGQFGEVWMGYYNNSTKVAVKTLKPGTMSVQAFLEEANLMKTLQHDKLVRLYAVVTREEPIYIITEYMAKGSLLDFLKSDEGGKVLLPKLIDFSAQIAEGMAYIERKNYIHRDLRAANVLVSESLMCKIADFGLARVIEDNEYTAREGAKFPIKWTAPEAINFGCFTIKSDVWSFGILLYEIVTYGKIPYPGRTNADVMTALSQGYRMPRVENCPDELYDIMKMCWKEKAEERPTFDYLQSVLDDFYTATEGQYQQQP
One may read the inhibition as the change of the read-out against control, counted positive when it falls. As to `c1ccc(COc2ccc(Nc3ncnc4ccc(-c5ccco5)cc34)cc2)cc1`, the inhibition came to 2.5%.

Take `N#Cc1c(NC(=O)c2ccc(F)cc2)sc2c1CCCC2`: the inhibition was found to be 2.77%.

Turning to `COc1cc(/C=N/Nc2ncnc3[nH]ncc23)ccc1O`, the inhibition amounted to 63.9%.

For `Nc1nc(-c2cccc(Cl)c2)c(-c2ccc3ncccc3n2)s1`, the inhibition came out at 16.1%.

Regarding `COc1cc2ncn(-c3cc(OCc4ccccc4C(F)(F)F)c(C(=O)N(C)C)s3)c2cc1OC`, the inhibition was 10.9%.

For the compound `COC(=O)Nc1nc2ccc(S(=O)(=O)c3ccc(NC(=O)Nc4cc(C(F)(F)F)ccc4F)cc3)cc2[nH]1`, the inhibition is 3.43%.

With `COc1ccc(-c2cc3c(N)ncnc3o2)cc1`, the inhibition amounted to 3.66%.

In the case of `COc1cc(N2CCN(C(C)C)CC2)ccc1Nc1nc(Nc2ccc(F)cc2C(N)=O)c2cc[nH]c2n1`, the inhibition is 2.96%.

`CC1=C(C(=O)Nc2cc(Cl)c3[nH]ncc3c2)C(c2ccc(C(F)(F)F)cc2)CC(=O)N1` (stereo unspecified): the inhibition is 10.9%.

As to `CC(=O)NCc1cccc(C#Cc2cncnc2Nc2ccc(OCc3cccc(F)c3)c(Cl)c2)c1`, the inhibition was -0.62%.

With `CCn1c(-c2nonc2N)nc2c(C#CC(C)(C)O)ncc(OC3CCNCC3)c21`, the inhibition amounted to 4.35%.

For `NS(=O)(=O)c1ccc(Nc2ncc(-c3ccccc3)o2)cc1`, the inhibition came to 12.4%.

For `CCCN(CCS(C)(=O)=O)Cc1ccc(-c2ccc3ncnc(Nc4ccc(OCc5cccc(F)c5)c(Cl)c4)c3c2)o1`, the inhibition stood at 7.93%.

As for `CN1CCC(n2cnc(-c3ccc(F)cc3)c2-c2ccnc(Nc3ccccc3)n2)CC1`, the inhibition is 23.3%.

For the compound `COc1ccc(CNC(=O)c2ccc(-c3cc(-c4nnc(C)o4)ccc3C)cc2)cc1`, the inhibition stood at 7.5%.

As to `COc1cc(Nc2nccc(Nc3ccc4c(C)n[nH]c4c3)n2)cc(OC)c1OC`, the inhibition was 87.4%.

On to `CN1CCC(n2cnc(-c3ccc(F)cc3)c2-c2ccnc(N)n2)CC1`, for which the inhibition is 10.1%.

Consider `COc1ccc2c(-c3ccnc(Nc4cccc(OC(F)(F)F)c4)n3)cnn2n1`, for which the inhibition worked out at 9.21%.

The next test has the same target. The conditions noted are these: at 0.1 µM.
As for `CCn1cc(-c2ccnc3[nH]ccc23)c(-c2cccc(NC(=O)Nc3ccc(OCc4ccccc4)cc3)c2)n1`, the inhibition was determined as 2.62%.

`Cc1cccc(Nc2ncc(-c3ccccc3)o2)c1`: the inhibition came out at 2.22%.

Regarding `Nc1nc(-c2ccc(F)cc2)c(-c2ccc3ncccc3n2)s1`, the inhibition was determined as 7.37%.

Consider `FC(F)(F)c1cccc(-c2nn3ncccc3c2-c2ccnc(Nc3ccc4c(c3)OCCO4)n2)c1`, for which the inhibition was determined as 5.18%.

For `CNC(=O)c1cncc(/C=C/c2ccccc2Cl)c1`, the inhibition stood at 1.83%.

Regarding `O=C(O[C@H]1CN[C@H](C#Cc2cc3ncnc(Nc4ccc(Cc5ccccc5)cc4)c3s2)C1)N1CCOCC1`, the inhibition stood at 0.33%.

As to `COc1ccc(-c2nn3ncccc3c2-c2ccnc(Nc3ccc4c(c3)OCCO4)n2)cc1`, the inhibition came to 9.96%.

Regarding `CCNC(=O)O[C@H]1CN[C@H](C#Cc2cc3ncnc(Nc4ccc(OCc5cccc(F)c5)c(Cl)c4)c3s2)C1`, the inhibition was determined as 2.23%.

Consider `COc1ccc(-c2oc3ncnc(N)c3c2-c2ccc(NC(=O)Nc3cc(C(F)(F)F)ccc3F)cc2)cc1`, for which the inhibition was found to be 43.3%.

Regarding `CCn1c(-c2nonc2N)nc2cnc(Oc3cccc(NC(=O)c4ccc(N(C)C)cc4)c3)cc21`, the inhibition was found to be 0.82%.

`CCn1c(-c2nonc2N)nc2c(C#CC(C)(C)O)nc(OC[C@H](N)c3ccccc3)cc21`: the inhibition was determined as 2.36%.

For the compound `Fc1ccc(-c2nn3ncccc3c2-c2ccnc(Nc3ccc4c(c3)OCCO4)n2)cc1`, the inhibition is 26%.

Take `COc1cccc(-c2c[nH]c3c(N/N=C/c4ccncc4)ncnc23)c1`: the inhibition amounted to 33.8%.

Regarding `O=C(Nc1n[nH]c2cc(-c3ccc(F)cc3)ccc12)C1CC1`, the inhibition is 3.7%.

Turning to `Clc1ccc(-c2nn3ncccc3c2-c2ccnc(Nc3ccccc3)n2)cc1`, the inhibition amounted to 4.2%.

As to `c1ccc(COc2ccc(Nc3ncnc4ccc(-c5ccco5)cc34)cc2)cc1`, the inhibition turned out to be 1.39%.

With `N#Cc1c(NC(=O)c2ccc(F)cc2)sc2c1CCCC2`, the inhibition came out at 0.6%.

On to `COc1cc(/C=N/Nc2ncnc3[nH]ncc23)ccc1O`, for which the inhibition is 12.6%.

With `Nc1nc(-c2cccc(Cl)c2)c(-c2ccc3ncccc3n2)s1`, the inhibition is 5.14%.

In the case of `COc1cc2ncn(-c3cc(OCc4ccccc4C(F)(F)F)c(C(=O)N(C)C)s3)c2cc1OC`, the inhibition came to 0.93%.

Turning to `COC(=O)Nc1nc2ccc(S(=O)(=O)c3ccc(NC(=O)Nc4cc(C(F)(F)F)ccc4F)cc3)cc2[nH]1`, the inhibition is 1.56%.

Regarding `COc1ccc(-c2cc3c(N)ncnc3o2)cc1`, the inhibition came out at 1.13%.

On to `COc1cc(N2CCN(C(C)C)CC2)ccc1Nc1nc(Nc2ccc(F)cc2C(N)=O)c2cc[nH]c2n1`, for which the inhibition came to 1.54%.

Turning to `CC1=C(C(=O)Nc2cc(Cl)c3[nH]ncc3c2)C(c2ccc(C(F)(F)F)cc2)CC(=O)N1` (stereo unspecified), the inhibition is 3.46%.

In the case of `CC(=O)NCc1cccc(C#Cc2cncnc2Nc2ccc(OCc3cccc(F)c3)c(Cl)c2)c1`, the inhibition was -0.59%.

As for `CCn1c(-c2nonc2N)nc2c(C#CC(C)(C)O)ncc(OC3CCNCC3)c21`, the inhibition was found to be 2.01%.

Regarding `NS(=O)(=O)c1ccc(Nc2ncc(-c3ccccc3)o2)cc1`, the inhibition came to 2.72%.

For the compound `CCCN(CCS(C)(=O)=O)Cc1ccc(-c2ccc3ncnc(Nc4ccc(OCc5cccc(F)c5)c(Cl)c4)c3c2)o1`, the inhibition is 2.71%.

With `CN1CCC(n2cnc(-c3ccc(F)cc3)c2-c2ccnc(Nc3ccccc3)n2)CC1`, the inhibition stood at 2.82%.

For `COc1ccc(CNC(=O)c2ccc(-c3cc(-c4nnc(C)o4)ccc3C)cc2)cc1`, the inhibition is 2.67%.

Take `COc1cc(Nc2nccc(Nc3ccc4c(C)n[nH]c4c3)n2)cc(OC)c1OC`: the inhibition is 44.5%.

For the compound `CN1CCC(n2cnc(-c3ccc(F)cc3)c2-c2ccnc(N)n2)CC1`, the inhibition is 1.43%.

`COc1ccc2c(-c3ccnc(Nc4cccc(OC(F)(F)F)c4)n3)cnn2n1`: the inhibition came out at 3.18%.
